Measurements: PubChem BioAssay AID2289 (National Center for Advancing Translational Sciences (NCATS), 2010)
About 3,300 (0.97%) of roughly 340,000 compounds were called active. Roughly 9% stayed inconclusive and do not appear here. Calls come from the whole dose curve; as a rule, active = well fitted inhibition curve with a large enough effect; inconclusive = small, poorly fitted or top-dose-only effect, or effect the other way; inactive = flat fitted curve, though single readings scatter. This is one part of the list.

Experiment: qHTS Assay for Modulators of miRNAs and/or Inhibitors of miR-21; note: nearly all actives have a fitted effect of over 55% in size
Conditions: HeLa miR-21-FLuc reporter, luciferase luminescence, 48 h; actives lower the signal
From the text: MLSCN Grant: 1 R21 NS059478-01 Assay Provider: Qihong Huang, The Wistar Institute NCGC Assay Overview: MicroRNAs (miRNAs) are endogenously encoded small (~20-25 nucleotides), nonprotein-coding RNAs that are involved in post-transcriptional repression of target messenger RNAs (mRNAs) (Le and Hannon, 2004). Estimated to be involved in the regulation of 30% of all protein-coding mRNAs (Filipowicz et al., 2008), miRNAs play a significant role in many biological processes including cellular differentiation and tissue development (Ghildiyal and Zamore, 2009).
NCGC Assay Protocol Summary: Reagents: HeLa cells stably expressing firefly luciferase (FLuc) under the control of a CMV promoter (upstream) and a miR-21 binding sequence directly downstream of the gene. These cells endogenously express miR-21. Control compounds used were compound C3 (provided by collaborator), N6-phenyladenosine (MP Biomedicals, 0215379625), and DMSO. Assay Summary: 6uL of HeLa miR-21-FLuc cells in assay buffer (DMEM, Invitrogen #21063-029; 10% FBS, HyClone #SH30071.03) were dispensed at 2000cells/well (3.3 x 10^5 cells/mL) into Greiner solid-white TC-treated 1536-well plates using a Multidrop Combi (Thermo Fisher Scientific). Plates were incubated for one hour at 37 degree Celsius, 95% humidity, 5% CO2. These assay plates were then treated with 23nL of compound or DMSO using a Kalypsys pin tool, which allows for delivery of a 24-point titration of each compound to the assay plate, with a final compound concentration ranging from approximately 40uM to 5pM. Assay plates were then incubated for 48 hours. After incubation, plates were allowed to come to RT for one hour prior to delivery of 3uL of 3X luciferase detection reagent. After a 15 minute incubation to allow for cell lysis, luciferase activity was measured using a ViewLux CCD imager (PerkinElmer), with an average exposure time of 2-12 seconds. Keywords: NIH Roadmap, MLPCN, MLSMR, qHTS, miR-21, microRNA, firefly luciferase, FLuc.
Potency is the fitted concentration of half-maximal effect.

Potency, active:
Cc1ccc(S(=O)(=O)Oc2cccc(/C=N/Nc3ccc(C(=O)O)cc3)c2)cc1 13.1 µM
CN(c1ccccc1)c1nc2ccsc2c(=O)s1 12.6 µM
Cc1ccc2nc(-c3ccc(NC(=O)COc4ccccc4C(C)(C)C)cc3)sc2c1 6.56 µM
O=C1c2ccccc2NC(c2ccccc2O)N1c1ccc(F)cc1 (configuration not stated) 2.93 µM
Cc1ccc(-c2cc(NC(=O)c3ccccc3Cl)on2)cc1 2.61 µM
N#Cc1ccc(/C=C(\C(=O)C(=O)O)c2ccc3ccccc3n2)cc1 1.04 µM
Cc1nc(NC(=O)C2CCCC2)sc1Cc1ccc2c(c1)OCO2 9.27 µM
COc1cccc(/C=N/n2c(=O)[nH]c3ccccc32)c1OC 8.26 µM
COc1ccc(Nc2oc(-c3ccccc3)nc2C#N)cc1 1.85 µM
Cc1ccc(OCC(=O)O/N=C(\N)c2ccncc2)c(C)c1 4.14 µM
Cc1c(-c2nsc(NC(=O)c3cccs3)n2)nnn1-c1ccc(F)cc1 0.521 µM
CC(=O)c1ccc(N2CCc3ccccc3C2)c([N+](=O)[O-])c1 9.27 µM
Cc1ccc(/C=N/Nc2cccc(C(=O)O)c2)s1 0.104 µM
CCN1CCN(c2ccc(NC(=O)c3ccccc3F)cc2Cl)CC1 2.93 µM
Clc1ccc2nc(CSCc3ccccc3)cn2c1 2.93 µM
O=C(Cc1ccccc1[N+](=O)[O-])NCc1ccc(Cl)cc1 14.7 µM
CC(=O)c1c(C)nc(Nc2nc3ccccc3s2)nc1C 0.736 µM
Cc1ccccc1-c1nnc(Cc2ccccc2)o1 4.14 µM
NS(=O)(=O)c1ccccc1NC(=O)c1c(O)c2ccccc2[nH]c1=O 0.736 µM
O=c1c2ccccc2nc2sc3ccccc3n12 6.56 µM
Cc1nn(-c2cccc([N+](=O)[O-])c2)c(N)c1-c1ccccc1 4.14 µM
O=C(OCc1ccccn1)c1ccc(COc2ccc3ccccc3c2)o1 6.56 µM
C#CC(C)(C)NC(=O)c1ccc(-c2ccccc2F)cc1 5.85 µM
COc1ccc(/C(C)=N/NC(=O)c2ccccc2N)cc1 18.5 µM
Cc1cc(C)n2nc(-c3ccc(Cl)cc3)cc2n1 1.17 µM
Cc1ccc(-c2cc(=O)c3cc(Cl)ccc3[nH]2)cc1 0.369 µM
S=C(c1ccc(-c2ccccc2Cl)o1)N1CCCCC1 3.29 µM
Cc1nonc1C1CCCN1C(=O)c1cc(COc2ccc(F)cc2F)on1 (configuration not stated) 4.14 µM
Cc1ccc(/C(N)=N/OC(=O)c2ccc(C)cc2Cl)cc1 0.261 µM
COc1ccccc1CN=C1Nc2ccccc2CS1 5.85 µM
COc1ccc2nc(SCc3cccc(C)c3)nc(C)c2c1 7.36 µM
Fc1ccccc1Nc1nc2c(s1)CCc1ccccc1-2 0.464 µM
O=C(Nc1ccc(-c2nc3ccccc3s2)c(OC(=O)c2ccccc2)c1)c1ccccc1 0.329 µM
COc1ccccc1NC(=O)Nc1nnc(C(C)C)s1 14.7 µM
N/C(=N\OC(=O)c1cccs1)c1cccc(Br)c1 8.26 µM
Cc1cccc2nc(=S)n(C(=O)c3ccco3)n12 0.521 µM
Brc1c(CSc2nnc(-c3ccco3)o2)nc2ccccn12 11.7 µM
C=CCNC(=O)/C=C/c1ccc(C(C)C)cc1 7.36 µM
Brc1ccccc1-c1nnc(SCc2nc3ccccc3s2)o1 8.26 µM
Cc1ccsc1C(=O)NNC(=O)C1CC=CCC1C(=O)O (configuration not stated) 4.65 µM
COCCNC(=O)c1ccc2c(Cl)c3c(nc2c1)CCC3 5.85 µM
CCOC(=O)c1c(C)oc2c1c(C(c1ccccc1)N1CCOCC1)c(O)c1ccccc12 (configuration not stated) 3.69 µM
O=C1OC(c2ccccc2)=N/C1=C\N1CCCCC1 8.26 µM
Cc1ccccc1Cn1nnc(-c2ccc3c(c2)OCO3)n1 16.5 µM
O=C(NCCCn1ccnc1)c1cc(-c2ccccc2)on1 16.5 µM
O=C(Nc1nnc(S(=O)(=O)N2CCCC2)s1)c1ccc(F)cc1 3.69 µM
N/C(=N\OC(=O)COc1ccc(Br)cc1Cl)c1ccccn1 0.117 µM
Clc1ccc(-c2nc(-c3cnccn3)no2)cc1 0.521 µM
N/C(=N\OC(=O)c1cccc2ccccc12)c1ccncc1 16.5 µM
CCc1ccc(C(=O)CCC2CCCCC2=O)cc1 (configuration not stated) 16.5 µM
CSc1ccc(NC(=O)NCc2ccccc2)cc1 9.27 µM
O=C(COc1ccccc1[N+](=O)[O-])Nc1cccnc1 8.26 µM
Cc1cccc(-n2cnc(C(=O)NC3CCCCCC3)c2)n1 3.69 µM
CCCC(=O)Nc1sc2c(c1C#N)CCCCC2 2.93 µM
CC1SCC(NC(=O)c2ccccc2Cl)CS1 (configuration not stated) 13.1 µM
Fc1ccc(/C=N/Nc2ncnc3nc[nH]c23)cc1F 4.14 µM
Cc1ccc2cc(NC(=O)c3cccc(F)c3)ccc2n1 0.464 µM
Cc1cc(C)nc(S/C=C/C(=O)c2ccccc2F)n1 11.7 µM
COc1ccc(C(=O)C(OC(=O)c2ccccc2Cl)c2ccccc2)cc1 (configuration not stated) 14.7 µM
Cc1cc2cc(CCNC(=O)c3cccs3)c(=O)[nH]c2cc1C 3.69 µM
Cc1ccccc1-c1nnc(SCC(=O)N2CCCC2)o1 7.36 µM
CCCC(=O)OCC(=O)Nc1ccc(N=Nc2ccccc2)cc1 3.69 µM
Cc1cc2sc3nc(=O)n(-c4ccccc4)c(=O)n3c2cc1C 4.14 µM
O=C(N/N=C/c1cn(-c2ccccc2)nc1-c1cc2ccccc2o1)c1ccccc1Br 0.927 µM
Cc1ccc(Nc2c(-c3ccc(N4CCOCC4)cc3)nc3cnccn23)cc1 7.36 µM
Cc1cc(C=C2C(=O)c3ccccc3C2=O)c(C)n1-c1cccc(C(=O)O)c1 11.7 µM
Cc1ccc2nc(CNC(=O)c3ccccc3)[nH]c2c1 6.56 µM
CCCn1ncc2c(Nc3ccc(C)c(C)c3)ncnc21 4.65 µM
O=C(O)c1cccc(N/N=C/C2=C(Cl)c3cc(Cl)ccc3SC2)c1 0.261 µM
Cc1cc(C(=O)Nc2ccccc2)oc(=O)c1 6.56 µM
Cn1c(C(=O)N2CCc3ccccc3C2)cc2oc3ccccc3c21 10.4 µM
COc1ccc(NC(=S)N2CCC(c3ccccc3)C2)cc1 (configuration not stated) 1.65 µM
COc1cc(SC)ccc1C(=O)NCCOc1ccccc1Cl 2.93 µM
COc1ccc(O)c(/C=N/N2CCCCC2)c1 5.21 µM
CC(C)c1cc(C(N)=O)c(NC(=O)c2cccc(COc3ccc(Cl)cc3)c2)s1 0.585 µM
Cc1occc1C(=O)N/N=C/c1ccc(Br)s1 6.56 µM
Cc1cc(NC(=O)c2ccco2)ccc1-n1cnnn1 7.36 µM
O=C(NC(=S)Nc1ccc2c(c1)C(=O)c1ccccc1C2=O)c1ccc(F)cc1 2.93 µM
CSc1nc2ccc(NC(=O)c3ccco3)cc2s1 1.47 µM
CCc1c(C)sc(NC(=O)c2cccs2)c1C#N 5.21 µM
COc1ccc(NC(=S)N2CCc3ccccc32)cc1OC 16.5 µM
CCC(=O)NC(=S)Nc1ccc(-c2nc3ccccc3s2)cc1 0.293 µM
COc1n[nH]c(C(=O)Nc2nc3ccccc3s2)c1[N+](=O)[O-] 6.56 µM
Nc1cc(N)nc(SCCOc2ccccc2F)n1 14.7 µM
Cc1nc2cc(Cl)c(Cl)cc2nc1C 16.5 µM
Cc1ccc(NC(=O)/C=C2\NC(=O)CS2)cc1 16.5 µM
Cc1cc(/C(N)=N/OC(=O)c2ccc(Cl)cc2)no1 1.47 µM
CCCNC(=O)c1cc(-c2ccco2)on1 3.69 µM
O=C1N/C(=C\c2nc3ccccc3s2)c2ccccc21 0.0736 µM
CCOc1ncccc1C(=O)OCC(=O)c1cc(C)n(Cc2ccco2)c1C 2.07 µM
CCN(CC)C(=O)c1sc2nc(-c3ccccc3)ccc2c1N 1.47 µM
Cn1c(NC(=O)c2cccc(Cn3cc(Cl)cn3)c2)nc2ccccc21 4.65 µM
O=C(NCCc1c[nH]c2ccccc12)c1cnc2sccn2c1=O 3.29 µM
C=CCOc1c(Br)cc(/C=N/Nc2ccc(C(=O)O)cc2)cc1OCC 2.93 µM
CCOC(=O)c1oc2c(c1C)/C(=N/O)CCC2 11.7 µM
Cn1cccc1CC(=O)N/N=C/c1ccc(C(C)(C)C)cc1 10.4 µM
Cc1ccc(-c2noc(-c3ccccc3F)n2)cc1 1.47 µM
CC(=O)c1sc(Nc2nc3cc4c(cc3s2)OCO4)nc1C 1.85 µM
COc1cccc(C(=O)Nc2ccc3c(C)cc(=O)oc3c2)c1 0.329 µM
Cc1nc2scc(-c3ccccc3)c2c(=O)n1N=C1C=CC(=O)C=C1 10.4 µM
Nc1nnnn1/N=C/c1ccc(N2CCCCC2)c([N+](=O)[O-])c1 16.5 µM
CNc1nn(-c2cccc(Cl)c2)nc1N 4.47 µM
COc1cc(SC)ccc1C(=O)NCCOc1ccc(F)cc1 7.36 µM
CCOc1ccccc1CNC(=O)c1cccc(NC(=O)c2nsc3ccccc23)c1 3.29 µM
COc1ccc(Cl)cc1C(=O)Nc1ccc2oc(-c3ccc(C(C)(C)C)cc3)nc2c1 4.65 µM
O=C(Cc1c(Cl)cccc1Cl)OCc1ccccn1 18.5 µM
CCOC(=O)c1cccc(COC(=O)c2cccc(-c3nnc(-c4ccccc4)o3)c2)c1 5.85 µM
